Rows were chosen to be rich in hits. Some 7.2% of all compounds tested hit in one or more screens of this group.
hNpr1 antagonist: Natriuretic polypeptide receptor (hNpr1) antagonism - Primary qHTS; Atrial natriuretic peptide receptor 1 (Homo sapiens), P16066; HEK293 hNpr1 GloSensor cGMP, ANP-stimulated luminescence; Potency, µM (series often up to 46.3 µM), without a hit: at the highest dose activity change, negative = inhibition, hits mostly inhibitors; hit rate 1.6% among 76,000; AID 1347048, 2019; calls by dose curve; note: nearly all actives have a fitted effect of over 60% in size
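HEK293 cells stably expressing human Npr1 and cGMP GloSensor pGS-40F, loaded 2 h with 2% GloSensor reagent, given compound 30 min at room temperature. Luminescence read before and 20 min after 0.1 nM hNppA.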
HEK cytotox: Cytotoxic Profiling in HEK 293 Cell Line of Diverse Libraries Using Quantitative High-Throughput Screening; AID 1345083, 2018; HEK 293 viability, ATP luminescence (CellTiter-Glo), 48-72 h; hit rate 6.6% among 94,000; Potency, µM (titrated, usually from 115 µM), for inactives: top-dose activity change, negative = cytotoxicity, hits mostly inhibitors; note: nearly all actives have a fitted effect of over 60% in size
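Pintool-delivered compounds were incubated with HEK 293 cells (250 cells/well) at 37 degree Celsius for 48 or 72 hr. ATP-dependent luminescence (CellTiter-Glo) then reported remaining viable cells.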
3T3 cytotox: Cytotoxic Profiling in NIH 3T3 Cell Line of Diverse Libraries Using Quantitative High-Throughput Screening | NIH 3T3 viability, CellTiter-Glo ATP luminescence, 48-72 h | Potency, µM (top dose mostly 96.7 µM), without a hit: top-dose activity change, negative = cytotoxicity, most hits filed as inhibitors | hit rate 4.3% among 94,000 | AID 1345082, 2018; note: nearly all actives have a fitted effect of over 55% in size
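NIH 3T3 cells at 400 cells/well received 23 nL of compound by pintool and were incubated 48 or 72 h at 37 °C. Viability was read as ATP-coupled CellTiter-Glo luminescence.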
FLuc inh: Firefly luciferase inhibition profiling of diverse chemical library using quantitative high-throughput screening; Luciferin 4-monooxygenase (Photinus pyralis), P08659; Potency, µM (titrated, usually from 115 µM), most hits filed as inhibitors; AID 1347043, 2019; purified P. pyralis luciferase, luminescence, biochemical; hit rate 2.5% among 76,000; note: nearly all actives have a fitted effect of over 65% in size
Target sequence (P08659 whole entry, looked up): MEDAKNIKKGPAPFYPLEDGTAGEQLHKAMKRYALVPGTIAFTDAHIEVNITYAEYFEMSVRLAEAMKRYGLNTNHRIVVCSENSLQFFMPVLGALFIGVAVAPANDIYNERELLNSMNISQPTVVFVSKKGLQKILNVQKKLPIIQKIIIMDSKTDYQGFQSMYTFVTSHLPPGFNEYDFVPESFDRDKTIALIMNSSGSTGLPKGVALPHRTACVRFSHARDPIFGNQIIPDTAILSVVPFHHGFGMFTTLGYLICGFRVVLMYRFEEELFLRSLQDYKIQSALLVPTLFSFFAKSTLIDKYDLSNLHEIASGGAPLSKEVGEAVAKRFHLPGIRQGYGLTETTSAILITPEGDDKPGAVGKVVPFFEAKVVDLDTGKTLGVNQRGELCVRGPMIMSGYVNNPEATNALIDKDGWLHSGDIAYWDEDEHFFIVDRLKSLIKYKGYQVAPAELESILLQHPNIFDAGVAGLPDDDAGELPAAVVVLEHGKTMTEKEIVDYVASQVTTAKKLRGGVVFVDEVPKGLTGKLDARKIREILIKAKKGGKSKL
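Purified P. pyralis luciferase (10nM final) in 50mM Tris acetate pH 7.5, 10mM Mg acetate, 0.01% Tween-20, 0.05% BSA with 10uM D-luciferin and 10uM ATP. Compounds titrated qHTS. Luminescence imaged on CCD.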
SNCA expr inhib: Primary qHTS assay for inhibitors of alpha-synuclein gene (SNCA) expression | HEK-293 SNCA-luciferase knock-in, luminescence, 24 h | Potency, µM (top dose mostly 57.2 µM), inactives show at the top dose activity change, negative = inhibition, most hits filed as inhibitors | hit rate 0.17% among 140,000 | AID 1671194, 2021;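 note: plate controls were DMSO cells for no effect and cell-free wells for full effect; nearly all actives have a fitted effect of over 45% in size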
HEK293 viab: GF-AFC viability counterscreen for inhibitors of alpha-synuclein gene (SNCA) expression | HEK-293-SNCA-luc viability, GF-AFC fluorescence, 24 h | Potency, µM (doses to about 57.1 µM), for inactives: at the highest dose activity change, negative = cytotoxicity, most hits filed as cytotoxic | hit rate 0.12% among 150,000 | AID 1671193, 2021;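 note: 0% = DMSO-treated cells and -100% = medium-only wells without cells; nearly all actives have a fitted effect of over 30% in size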
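Cytotoxicity counterscreen: after 24 h compound treatment of genome-edited SNCA-luciferase HEK-293 cells, live-cell protease substrate GF-AFC read by fluorescence after 30 min; activity scaled between DMSO (0%) and medium-only (-100%), curves Hill-fitted.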
Numbers without * were called inactive; i = inactive; ? = inconclusive; . = no result shown; [ ] = dose if it differs, or a comment. Unless noted, calls come from the whole dose curve; as a rule, active = well fitted curve in the direction sought with a large enough effect; inconclusive = small, poorly fitted or top-dose-only effect, or another doubt; inactive = no such curve, though single readings can be large; an effect the other way counts as inactive or inconclusive. Unless noted, % is set by controls: 0 for no effect and ±100 for the full control effect; potency is the fitted concentration of half-maximal effect.

SMILES	hNpr1 antagonist	HEK cytotox	3T3 cytotox	FLuc inh	SNCA expr inhib	HEK293 viab
CCC(CC)c1cc([C@H]2CN3CC[C@H]2C[C@@H]3CNC(=O)C(C)(C)C)nc(-c2ccncc2)n1	-2.5%	?	?	i	?	-1.7%
Cc1noc(C)c1CC(=O)N1[C@H]2CC[C@@H]1c1cnc(-c3ccc(F)cc3)nc1C2	-15.9%	?	?	i	-21.6%	1.6%
FC(F)(F)CN1C2CCC1CN(c1nnc(Cl)c3ccccc13)C2	.	79.4µM*	?	.	22.8%	-11.4%
CCN1CCCCC12Cc1ccccc1CN(C(=O)Cc1ccc(O)cc1)C2 (centres undefined)	.	-11.1%	-7.4%	.	9.3%	-8.7%
O=C(Nc1ccccc1F)N1[C@H]2CC[C@@H]1c1cncnc1C2	1.2%	i	-6.0%	i	-15.2%	2.5%
Cc1nc(-c2ccco2)cc([C@H]2CN3CC[C@H]2C[C@@H]3CNC(=O)Nc2ccccc2)n1	-11.0%[70.6 µM]	89.1µM*	?	i	?	-19.0%[87.6 µM]
CN1CCc2c([nH]c3ccccc23)C12CCNCC2	-0.6%	89.1µM*	?	i	21.7%	8.2%[12.5 µM]
CCOC(=O)[C@H]1CN(S(=O)(=O)c2ccccc2)[C@]2(C)C(=O)N(CC(=O)N(C)C)c3ccccc3[C@H]12	.	-22.4%[57.5 µM]	?	.	-5.4%[25.6 µM]	6.7%[23.9 µM]
CSc1cccc(NC(=O)NC[C@H]2C[C@@H]3CCN2C[C@@H]3CN(C)CCc2ccccn2)c1	-3.0%	?	79.4µM*	i	4.5%	15.1%
Cn1nc(-c2cccs2)cc1[C@H]1CN2CC[C@H]1C[C@@H]2CNS(=O)(=O)c1ccccc1	3.2%	-26.2%	?	i	-13.2%	8.9%
CC(=O)Nc1ccc(S(=O)(=O)NC[C@H]2C[C@@H]3CCN2C[C@@H]3c2cc(-c3ccc(N(C)C)cc3)nc(C)n2)cc1	-2.3%	22.4µM*	25.1µM*	?	-21.1%	-12.2%
Cc1ncc2c(n1)C[C@@H]1CC[C@H]2N1C(=O)c1cccs1	-3.2%	1.2%	-5.4%	i	10.5%	4.5%
O=[N+]([O-])c1ccc(Cl)nc1N1CC2CCC(C1)N2CC(F)(F)F	.	39.8µM*	?	.	-0.2%	?
COc1cc2c(cc1Oc1ccccc1)NC(=O)C21CCN(c2nccs2)CC1	-26.2%[70.6 µM]	?	-12.7%[138 µM]	i	-21.9%[87.6 µM]	-7.0%[87.6 µM]
Cc1nc(-c2cccs2)cc([C@H]2CN3CC[C@H]2C[C@@H]3CO)n1	2.2%[70.6 µM]	-105.7%[172 µM]	15.8µM*	i	3.55µM*	-24.8%[87.6 µM]
COc1cc2c(cc1OCc1ccccc1)N([S+](=O)([O-])c1cccc(C)c1)CC21CCN(C)CC1	-1.8%	28.2µM*	22.4µM*	i	-13.2%	-15.2%
O=C(c1ccccc1)N1C[C@@H]2C[C@H](C1)c1c(/C=C/c3ccc(Cl)cc3)ccc(=O)n1C2	1.0%[70.6 µM]	89.1µM*	?	i	-26.0%[87.6 µM]	-12.0%[87.6 µM]
COc1cc2c(cc1Oc1ccccc1)NC(=O)C21CCN(c2ncc(F)cn2)CC1	-17.4%[70.6 µM]	89.1µM*	?	i	?	-9.5%[87.6 µM]
Cn1nc(-c2ccccc2)cc1[C@H]1CN2CC[C@H]1C[C@@H]2CNS(=O)(=O)c1cccs1	-15.9%[70.6 µM]	?	?	i	?	-23.5%[87.6 µM]
CSc1cccc(NC(=O)NC[C@H]2C[C@@H]3CCN2C[C@@H]3CN2CCN(c3ccccc3)CC2)c1	-1.5%	22.4µM*	20µM*	i	4.6%	4.2%
O=S1(=O)NC2(CCN(Cc3ccc(Cl)s3)C2)COc2ccncc21 (centres undefined)	.	?	-6.1%	.	12.8%	-2.0%
COc1ccc(NC(=O)N2[C@H]3CC[C@@H]2c2cnc(-c4ccc(F)cc4)nc2C3)cc1OC	?	?	?	i	-1.8%	-18.7%
C#C[C@H]1CN2CC[C@H]1C[C@@H]2CNC(=O)c1ccc2ccccc2c1	-1.7%[70.6 µM]	?	?	i	5.1%[87.6 µM]	-4.7%[87.6 µM]
O=C(c1ccc2c(c1)OCO2)N1[C@H]2CC[C@@H]1c1cnc(-c3ccc(F)cc3)nc1C2	-11.4%	44.7µM*	?	i	3.2%	1.7%
Cc1nc(-c2ccccc2)cc([C@H]2CN3CC[C@H]2C[C@@H]3CN(Cc2ccco2)Cc2ccco2)n1	-15.9%	?	22.4µM*	i	?	?
SMILES	hNpr1 antagonist	HEK cytotox	3T3 cytotox	FLuc inh	SNCA expr inhib	HEK293 viab
Cc1ccc([C@H]2CN(C(=O)c3cc(C(C)C)on3)[C@@H]3C4CCN(CC4)[C@H]23)cc1	-0.5%	?	?	i	2.0%	-10.0%
Cc1nc(-c2ccc(N(C)C)cc2)cc([C@H]2CN3CC[C@H]2C[C@@H]3CNC(=O)c2ccccc2)n1	-2.5%	?	44.7µM*	i	?	?
COc1ccc2c(c1)C1(CCN(C(=O)c3ccccc3Br)C1)C(=O)N2 (centres undefined)	0.5%	?	-7.6%	i	16.5%	4.3%
O=C(COc1ccc(F)cc1)N1[C@H]2CC[C@@H]1c1cnc(-c3ccccc3)nc1C2	.	?	-33.0%	.	25.1%	-0.6%
O=C(N1[C@H]2CC[C@@H]1c1cnc(-c3ccc(F)cc3)nc1C2)C1(c2ccccc2)CC1	-18.4%	?	?	i	?	-15.5%
C#C[C@H]1CN2CC[C@H]1C[C@@H]2COC(=O)Nc1ccc(OC(F)(F)F)cc1	?	?	39.8µM*	i	-7.4%[87.6 µM]	-7.1%[87.6 µM]
Cc1nc(-c2cccs2)cc([C@H]2CN3CC[C@H]2C[C@@H]3CNC(=O)C(C)(C)C)n1	-8.1%[70.6 µM]	?	?	i	-27.1%[87.6 µM]	8.1%[87.6 µM]
Cc1ccc(CC(=O)N2CCN(C3CCN(Cc4cccnc4)C3=O)CC2)cc1 (centres undefined)	-9.0%	?	?	i	4.0%	1.3%
Cc1nc(-c2cccs2)cc([C@H]2CN3CC[C@H]2C[C@@H]3CNS(=O)(=O)c2ccccc2)n1	-8.1%	28.2µM*	20µM*	i	?	-5.9%
O=C(Cc1ccccc1)N1Cc2ccccc2CC2(CCCCN2Cc2ccccn2)C1 (centres undefined)	.	?	?	.	?	-23.1%
COc1cc2c(cc1OCc1ccccc1)N(C(=O)COc1ccccc1)CC21CCN(C)CC1	0.2%	28.2µM*	22.4µM*	i	?	?

Assay outcomes (PubChem)
